Changes are numbered by the printed parent chain.
How the values were obtained:
Assay in all cases: protein-binding microarray (PBM); PBM: ~300 nM protein, 6 mM HEPES pH 7.8, 80 mM KCl, 0.5 mM EDTA, 0.5 mM EGTA, 6% glycerol, 35 ng/ul poly-dIdC, 1% milk, 1 h, room temperature; Ap Aiptasia and Nv Nematostella (sea anemones) / Co Capsaspora / Aq Amphimedon (sponge) / Dm Drosophila / Hu human; RHD is the Rel homology domain; high values mean tight binding
Conditions in all cases: dsDNA, one strand shown
GST-Ap-NF-kB RHD = target: T1, GST-Ap-NF-kB RHD (Exaiptasia pallida (Aiptasia), UniProt A0A913YAJ5 2-422)
T1 sequence: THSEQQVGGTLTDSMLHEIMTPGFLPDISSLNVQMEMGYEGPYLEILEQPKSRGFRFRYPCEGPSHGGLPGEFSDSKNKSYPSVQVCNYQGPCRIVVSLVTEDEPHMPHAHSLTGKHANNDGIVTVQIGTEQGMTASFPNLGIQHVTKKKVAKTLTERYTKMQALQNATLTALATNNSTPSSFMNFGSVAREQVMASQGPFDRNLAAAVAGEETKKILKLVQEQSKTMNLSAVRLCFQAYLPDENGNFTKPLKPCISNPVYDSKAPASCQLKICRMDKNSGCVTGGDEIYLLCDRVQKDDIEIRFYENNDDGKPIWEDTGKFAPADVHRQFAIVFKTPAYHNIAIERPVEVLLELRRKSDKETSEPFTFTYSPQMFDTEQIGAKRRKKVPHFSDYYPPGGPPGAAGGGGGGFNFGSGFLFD

[1] = target: T2, GST-Nv-NF-kB (Cys allele) (Nematostella vectensis, UniProt E5G601 2-411)
T2 sequence: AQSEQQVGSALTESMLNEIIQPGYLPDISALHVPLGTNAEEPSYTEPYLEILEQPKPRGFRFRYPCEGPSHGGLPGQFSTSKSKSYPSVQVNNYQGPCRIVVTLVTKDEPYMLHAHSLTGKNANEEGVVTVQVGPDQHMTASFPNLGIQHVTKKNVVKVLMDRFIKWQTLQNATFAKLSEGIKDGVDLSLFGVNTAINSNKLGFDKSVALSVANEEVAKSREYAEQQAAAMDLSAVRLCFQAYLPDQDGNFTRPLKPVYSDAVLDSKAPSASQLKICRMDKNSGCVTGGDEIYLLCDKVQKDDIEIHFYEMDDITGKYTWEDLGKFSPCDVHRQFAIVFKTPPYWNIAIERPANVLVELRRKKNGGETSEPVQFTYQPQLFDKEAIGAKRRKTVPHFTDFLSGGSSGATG

[2] = target: T3, GST-Nv-NF-kB (Ser allele) (Nematostella vectensis, UniProt A7UNT2 2-411)
T3 sequence: T2 sequence with Q21R, C66S, S207N, E215Q, V217A, E225K, A268E, D399E

GST-Co-NF-kB = target: T4, GST-Co-NF-kB (Capsaspora owczarzaki, UniProt F1ARL5 200-546)
T4 sequence: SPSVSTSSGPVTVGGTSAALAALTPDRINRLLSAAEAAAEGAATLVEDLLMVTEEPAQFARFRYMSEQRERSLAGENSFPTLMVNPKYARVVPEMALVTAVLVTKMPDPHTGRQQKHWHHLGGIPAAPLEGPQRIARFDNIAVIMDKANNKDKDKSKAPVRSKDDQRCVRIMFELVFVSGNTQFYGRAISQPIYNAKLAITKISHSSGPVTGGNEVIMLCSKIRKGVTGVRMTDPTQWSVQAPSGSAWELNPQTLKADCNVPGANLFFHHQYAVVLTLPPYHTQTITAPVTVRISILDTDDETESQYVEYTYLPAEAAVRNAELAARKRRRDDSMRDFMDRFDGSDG

GST-Dm-Relish = target: T5, GST-Dm-Relish (Drosophila melanogaster, UniProt Q94527 99-473)
T5 sequence: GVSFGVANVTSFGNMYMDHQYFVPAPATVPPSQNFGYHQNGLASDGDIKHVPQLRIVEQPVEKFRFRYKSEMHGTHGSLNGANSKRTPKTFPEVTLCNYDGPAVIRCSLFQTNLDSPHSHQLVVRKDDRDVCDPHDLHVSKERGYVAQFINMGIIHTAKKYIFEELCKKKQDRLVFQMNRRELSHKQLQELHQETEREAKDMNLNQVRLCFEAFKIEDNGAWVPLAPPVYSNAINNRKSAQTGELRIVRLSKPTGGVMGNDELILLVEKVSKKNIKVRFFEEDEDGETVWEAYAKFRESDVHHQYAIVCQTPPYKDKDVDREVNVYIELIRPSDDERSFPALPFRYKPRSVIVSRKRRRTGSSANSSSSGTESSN

GST-Aq-NF-kB = target: T6, GST-Aq-NF-kB (Amphimedon queenslandica, UniProt A9Y5G7 2-389)
T6 sequence: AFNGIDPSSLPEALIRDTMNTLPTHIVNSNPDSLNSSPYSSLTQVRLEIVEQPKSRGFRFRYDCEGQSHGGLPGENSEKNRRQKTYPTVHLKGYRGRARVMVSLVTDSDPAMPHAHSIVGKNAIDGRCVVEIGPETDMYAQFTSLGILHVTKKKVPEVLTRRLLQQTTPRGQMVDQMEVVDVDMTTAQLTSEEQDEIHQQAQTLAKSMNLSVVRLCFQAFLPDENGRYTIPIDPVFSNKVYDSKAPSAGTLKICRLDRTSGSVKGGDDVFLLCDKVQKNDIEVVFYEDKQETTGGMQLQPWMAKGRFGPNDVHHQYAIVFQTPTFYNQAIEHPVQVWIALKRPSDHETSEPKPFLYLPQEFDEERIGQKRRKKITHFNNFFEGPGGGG

GST-Hu-p50 = GST-Hu-p50 (Homo sapiens, UniProt P19838 7-356)
Sequence of GST-Hu-p50 (P19838 7-356): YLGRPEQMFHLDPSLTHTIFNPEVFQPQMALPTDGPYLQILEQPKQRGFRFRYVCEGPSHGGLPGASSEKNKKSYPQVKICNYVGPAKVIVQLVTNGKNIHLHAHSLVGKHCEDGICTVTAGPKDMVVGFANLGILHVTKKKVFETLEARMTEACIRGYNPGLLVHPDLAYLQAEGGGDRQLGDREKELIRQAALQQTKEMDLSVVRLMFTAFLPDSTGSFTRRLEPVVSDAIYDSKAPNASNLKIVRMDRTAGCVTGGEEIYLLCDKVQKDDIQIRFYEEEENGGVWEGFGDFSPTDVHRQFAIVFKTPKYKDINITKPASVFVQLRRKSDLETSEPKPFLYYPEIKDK

Sequence | binding signal (GST-Ap-NF-kB RHD) [z-score] | binding signal [1] [z-score] | binding signal [2] [z-score] | binding signal (GST-Co-NF-kB) [z-score] | binding signal (GST-Dm-Relish) [z-score] | binding signal (GST-Aq-NF-kB) [z-score] | binding signal (GST-Hu-p50) [z-score]
CCGATTAACATCAGGATTCCCCCTGATGTTAATCGGGTCTTGATTCGCTTGACGCTGCTG | 11.3 | 10.5 | 9.81 | 8.01 | 10.2 | 8.67 | 7.26
CCGATTAACATCAGGGAGTACCCTGATGTTAATCGGGTCTTGATTCGCTTGACGCTGCTG | 5.7 | 4.14 | 3.49 | 1.84 | 8.1 | 6.66 | 3.38
CCGATTAACATCACGGGGGTTCCTGATGTTAATCGGGTCTTGATTCGCTTGACGCTGCTG | 9.11 | 5.77 | 4.99 | 2.92 | 9.73 | 6.72 | 5.25
CCGATTAACATCAGGGAACTCCCTGATGTTAATCGGGTCTTGATTCGCTTGACGCTGCTG | 8.33 | 10.6 | 6.92 | 3.39 | 9 | 9.76 | 6.16
CCGATTAACATCAACAATTTCCCTGATGTTAATCGGGTCTTGATTCGCTTGACGCTGCTG | 3.9 | 5.04 | 6.92 | 4.63 | 2.52 | 4.15 | 4.08
CCGATTAACATCACGGGGGATTATGATGTTAATCGGGTCTTGATTCGCTTGACGCTGCTG | 7.59 | 6.57 | 7 | 6.84 | 6.41 | 5.87 | 6.67
CCGATTAACATCAGAAATGTCCCTGATGTTAATCGGGTCTTGATTCGCTTGACGCTGCTG | 2.83 | 4.85 | 4.61 | 1.29 | 3.1 | 4.94 | 4.36
CCGATTAACATCAATAAATCCCCTGATGTTAATCGGGTCTTGATTCGCTTGACGCTGCTG | 7.78 | 9.33 | 11.6 | 4.45 | 9.26 | 6.63 | 7.71
CCGATTAACATCACAATCCCCCCTGATGTTAATCGGGTCTTGATTCGCTTGACGCTGCTG | 8.13 | 5.61 | 6.37 | 5.89 | 5.35 | 5.25 | 6.19
CCGATTAACATCAGGGGTATTTATGATGTTAATCGGGTCTTGATTCGCTTGACGCTGCTG | 5.75 | 5.26 | 5.54 | 4.66 | 3.79 | 5.15 | 5.56
CCGATTAACATCAGGGAAACTAATGATGTTAATCGGGTCTTGATTCGCTTGACGCTGCTG | 2.58 | 3.94 | 4.37 | 3.69 | 1.22 | 3.45 | 2.79
CCGATTAACATCAAAAACCCCCTTGATGTTAATCGGGTCTTGATTCGCTTGACGCTGCTG | 10.4 | 10.3 | 10.9 | 2.93 | 10.9 | 9.31 | 8.33
CCGATTAACATCAAATATCCCCATGATGTTAATCGGGTCTTGATTCGCTTGACGCTGCTG | 6.82 | 6.83 | 7.36 | 4.59 | 4.81 | 4.67 | 5.18
CCGATTAACATCAGGGGATACACTGATGTTAATCGGGTCTTGATTCGCTTGACGCTGCTG | 4.44 | 4.02 | 5.34 | 3.62 | 5.84 | 4.05 | 3.83
CCGATTAACATCAACATTTCCCCTGATGTTAATCGGGTCTTGATTCGCTTGACGCTGCTG | 6.31 | 8.45 | 11.6 | 8.45 | 3.46 | 5.86 | 6.35
CCGATTAACATCAGGGTGGGAAATGATGTTAATCGGGTCTTGATTCGCTTGACGCTGCTG | 2.06 | 3.1 | 2.77 | 3.37 | 1.62 | 2.27 | 2.15
CCGATTAACATCAAAAAGCCCCCTGATGTTAATCGGGTCTTGATTCGCTTGACGCTGCTG | 7.94 | 9.31 | 7.92 | 3.86 | 9.41 | 8.57 | 7.23
CCGATTAACATCAATCCTCCCCCTGATGTTAATCGGGTCTTGATTCGCTTGACGCTGCTG | 5.52 | 4.44 | 5.85 | 8.24 | 2.9 | 4.98 | 4.83
CCGATTAACATCAGGATGCCCCCTGATGTTAATCGGGTCTTGATTCGCTTGACGCTGCTG | 4.93 | 4.06 | 2.93 | 1.55 | 4.63 | 5.09 | 4.35
CCGATTAACATCAGGGGAAAACATGATGTTAATCGGGTCTTGATTCGCTTGACGCTGCTG | 6.62 | 7.81 | 9.93 | 8.6 | 5.04 | 6.17 | 6.18
CCGATTAACATCAAAATTCCCACTGATGTTAATCGGGTCTTGATTCGCTTGACGCTGCTG | 3.89 | 5.68 | 5.15 | 4.31 | 5.55 | 4.54 | 4.27
CCGATTAACATCAGGGGAGGGAATGATGTTAATCGGGTCTTGATTCGCTTGACGCTGCTG | 3.95 | 5.44 | 5.03 | 5.53 | 2.13 | 5.17 | 3.3
CCGATTAACATCAGGGGAATATATGATGTTAATCGGGTCTTGATTCGCTTGACGCTGCTG | 7.96 | 9.67 | 9 | 7.8 | 5.02 | 7.45 | 6.01
CCGATTAACATCAGGGGAGTTCATGATGTTAATCGGGTCTTGATTCGCTTGACGCTGCTG | 5.95 | 4.23 | 4.73 | 3.54 | 3.15 | 3.96 | 4.11
CCGATTAACATCAAAGTCCCCCGTGATGTTAATCGGGTCTTGATTCGCTTGACGCTGCTG | 6.78 | 5.8 | 6.12 | 6.7 | 7.35 | 5.87 | 5.37

From publication PMC5700166
